D1 agonist: agonists of human D1 dopamine receptor; P21728; HEK293 T-REx D1 cells, calcium flux, agonist mode; activation, % at 2 µM; actives 1% (n = 360,000); further: 0% is about no effect
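Inducible HEK293 T-REx D1 cells, force-coupled to calcium signalling, were plated at 4000 cells/well with tetracycline and held overnight at 30 C. After no-wash calcium dye loading, compound-evoked calcium rise over 180 s flagged agonists.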
TRHR enhancer: allosteric enhancers of human TRH receptor | actives 0.66% (n = 360,000) | P34981 | enhancement, % at 2 µM | TRHR cells, fluo-8 calcium fluorescence, EC20 TRH enhancement; in the data active means enhancement above about 30%; further: 0% is about no effect
Target sequence (P34981 whole entry, looked up): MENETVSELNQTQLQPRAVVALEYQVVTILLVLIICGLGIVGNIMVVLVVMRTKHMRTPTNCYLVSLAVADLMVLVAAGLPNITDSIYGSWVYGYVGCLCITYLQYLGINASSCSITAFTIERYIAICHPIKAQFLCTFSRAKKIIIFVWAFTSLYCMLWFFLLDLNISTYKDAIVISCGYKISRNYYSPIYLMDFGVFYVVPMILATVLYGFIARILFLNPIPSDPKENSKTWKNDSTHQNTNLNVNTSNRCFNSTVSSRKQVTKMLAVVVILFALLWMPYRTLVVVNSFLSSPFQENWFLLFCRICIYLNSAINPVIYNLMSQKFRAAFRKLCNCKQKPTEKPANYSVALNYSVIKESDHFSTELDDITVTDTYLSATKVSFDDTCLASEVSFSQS
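TRHR-expressing cells loaded with fluo-8 calcium dye were read kinetically (ex 480/em 530) during compound addition, then stimulated with an EC20 of TRH (10 nM final). Enhancement of the Gq-mediated intracellular calcium response was scored.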
D1 antagonist: blocks dopamine activation of the human D1 receptor; HEK293 TREx D1 cells, calcium flux, dopamine EC80; stronger effect = lower value; AID 504652; actives 3.2% (n = 360,000); activity change, negative = inhibition, % at 10 µM; P21728; in the data active means activity change below about -30%; further: on the % scale 0 is the no-effect control and ±100 the full control effect
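Cells carrying a force-coupled, tetracycline-inducible human D1 receptor report calcium flux. Each well gets a 10 s baseline, compound with 180 s monitoring, then an EC80 dopamine stimulus with a second 180 s kinetic read.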
TRHR agonist: TRH receptor (human) agonism. TRHR cells, calcium flux fluo-8, FDSS agonist mode. actives 0.18% (n = 360,000). activation, % at 2 µM. P34981; further: 0% is about no effect
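Fluo-8-loaded TRHR cells; 10 s baseline, compound added, kinetic Ca2+ fluorescence read 1/s, agonist mode.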
D1 PAM: potentiators of human D1 dopamine receptor | P21728 | HEK293 TREx D1 cells, calcium flux, dopamine EC20 potentiation | potentiation, % at 10 µM | actives 0.036% (n = 360,000); in the data active means potentiation above about 30%; further: 0% is about no effect
An asterisk follows results filed as active. The list is not random: actives were taken first. Their share in the collection is about 4.7%. Unless noted, no stated cut-off is given here; in the data, active means activation above about 30%; inactive means the rest.

SMILES	D1 agonist	TRHR enhancer	D1 antagonist	TRHR agonist	D1 PAM
COCCNC(=O)CS(=O)Cc1nc(-c2ccc(Cl)cc2)oc1C (configuration not stated)	0	-3	9	-1	-5
COc1ccccc1C(=O)NNC(=S)NC(=O)c1cc(OC)c(OC)c(OC)c1	11	-4	0	0	-4
O=C(NNC(=S)Nc1ccccc1)c1cccnc1	7	41*	0	0	3
CCn1cnc2c(Nc3ccc(CC(=O)N=C(N)N)cc3)nc(C#N)nc21	0	1	7	-1	5
O=C(c1cccc(S(=O)(=O)N2CCOCC2)c1)N(Cc1ccco1)Cc1cccs1	8	1	-56*	0	-3
COc1cc(C(=O)Nc2ccc(C(=O)NCC3CCCO3)cc2)cc(OC)c1OC (configuration not stated)	2	4	-4	0	-1
Cc1ccc2c(c1)C(=O)CC1(CCC(C(C)(C)C)CC1)O2 (configuration not stated)	4	-1	-31*	0	-2
CC1CCCC(C)N1C(=O)Cn1nnc(-c2ccc([N+](=O)[O-])cc2)n1 (configuration not stated)	3	-8	4	0	-4
CCC(=O)Nc1nnc(/C=C/c2ccc(OC)cc2)s1	2	7	-48*	1	0
CCOc1ccc(C(=O)Nc2cccc(C)n2)cc1	1	41*	-7	0	1
Cc1ccn2c(CN(C)CCn3nc(C)cc3C)c(C(=O)N3CCCCCC3)nc2c1	-1	-1	-36*	-1	2
COC(=O)C1=NN(C(=O)c2cccc(Br)c2)C(O)(c2ccc(Cl)cc2)C1 (configuration not stated)	106*	2	-9	16	1
COc1ccccc1NS(=O)(=O)c1ccc(C)c(C(=O)NC2=NCCS2)c1	0	5	6	0	3
CC[C@H](C)/C=C(C)/C=C/C1=CC2=CC(=O)[C@]3(C)OC(=O)[C@@H](C(C)=O)[C@@H]3C2=CO1	42*	-6	-14	11	4
COc1ccccc1N1N=C(c2ccc([N+](=O)[O-])cc2)CC1c1ccccc1 (configuration not stated)	63*	2	-6	24	-4
O=S(=O)(NC1CCCCC1N1CCOCC1)c1ccc(Cl)cc1 (configuration not stated)	0	-2	-12	15	-4
O=C(Nc1c2c(nn1-c1cccc(Cl)c1)CS(=O)C2)c1ccc2c(c1)OCO2 (configuration not stated)	3	-12	-36*	1	-3
Cc1cccc2nc(CSc3nc4ccc([N+](=O)[O-])cc4[nH]3)cn12	0	4	-37*	-3	-22
COc1ccc(CNC(=O)CSCc2c(F)cccc2Cl)cc1	5	-2	18	-1	1
COc1cccc(NC(=S)N(CCC(C)C)C(C)c2ccncc2)c1 (configuration not stated)	-1	-2	1	0	-2
CCOC(=O)c1cccc(NS(=O)(=O)c2cc3[nH]c(=O)c(=O)[nH]c3cc2C)c1	-1	46*	2	0	3
O=C(CSc1nc2ccc(NC(=O)C3CCCCC3)cc2s1)NCC1CCCO1 (configuration not stated)	3	-4	-6	0	-4
CC1(C)CC(NS(=O)(=O)c2ccc(C(C)(C)C)cc2)CC(C)(C)N1	5	0	2	1	-3
CC(Oc1ccccc1)C(=O)OCc1cc(=O)n2nc(C(C)C)sc2n1 (configuration not stated)	7	4	-7	0	-3

Screens as filed in PubChem BioAssay.
